Data reported in PubChem BioAssay.
Active and inactive are the calls of the source.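 Rule for the calls, unless noted: active = superoxide response below 65% of plate, a cut near 3 SD across the whole screen; inactive = the rest.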

Key:
[1] = reduced mouse 2C T cell binding to pMHC/ICAM-1 vesicles – MLPCN validation set, flow cytometry, LFA-1/ICAM-1 modulator project, pilot screen (AID 2523;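 active = response below a set limit, under 55% cells CD8-positive and vesicle-bound, and CD8 cells' 90th-percentile brightness under 279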;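 for vesicle binding response: mean PE anti-B7-1 fluorescence of CD8+ cells relative to row control; 100% = QL9-loaded vesicles with DMSO vehicle in the same plate row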); conditions: 2C mouse CD8+ T cells, at 7 µM, stronger effect = lower value; double positive events: measured here: CD8+/vesicle+ event percentage
[2] = target: Integrin beta-1 (Homo sapiens) + Integrin alpha-4 (Homo sapiens) (UniProt P13612+P05556); assay: alpha4beta1 integrin LIBS antibody binding reduction – U937 cells, HUTS-21 mAb, flow cytometry, validation set, VLA-4 allosteric modulator project, pilot screen (AID 2674;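 active = inhibition above 50%, about 3 SD of the validation set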;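 note: antibody binding induced by the VLA-4 ligand LDV present at three times its Kd; 0% = LDV ligand with antibody and no compound and 100% = antibody without LDV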); conditions: HUTS-21 LIBS mAb binding, at 6.7 µM, stronger effect = higher value, binding induced by LDV ligand
[3] = calorie-restriction mimetic ROS inhibitors, yeast – validation compound set, pilot screen (AID 2706);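 note: yeast exposed to compound for one week at 30 degrees C before staining; 100% = mean of all compound wells on the same plate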; conditions: S. cerevisiae aging, superoxide DHE fluorescence; at 10 µM, stronger effect = lower value
[4] = target: Beta-adrenergic receptor kinase 1 (Homo sapiens) (UniProt P25098); assay: GRK2 binders displacing RNA aptamer, biochemical, validation, human GRK2, bead flow cytometry (AID 488806;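 active = aptamer binding inhibition above 30%, about 3 SD of noise from non-fluorescent compounds; inactive = inhibition at or below 30%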); conditions: bead-bound GRK2, FAM-aptamer displacement, at 10 µM, stronger effect = higher value
[5] = target: Beta-2 adrenergic receptor (Homo sapiens) (UniProt P07550); assay: agonist-induced loss of surface beta2AR – cell-based, FAP fluorogen, flow cytometry, validation set, pilot screen (AID 504459;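 active = percent response above 42, roughly 3 SD of non-fluorescent test compounds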;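 note: agonist-driven loss of surface beta2AR via internalization measured by FAP dye flow cytometry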); conditions: Am2.2-beta2AR cells, at 10 µM, stronger effect = higher value
[6] = target: AP-2 complex subunit beta (Homo sapiens) (UniProt P63010); assay: beta-arrestin/AP2 interaction blockers – biochemical, validation set, GST-AP2 beads, flow cytometry, pilot screen (AID 504541;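 active = inhibition above 54%, about 3 SD of non-fluorescent compounds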;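 note: AP2 carries R879A mutation and is captured from E. coli lysate; bead-bound FITC arrestin peptide fluorescence measuring arrestin peptide binding to AP2; 0% = DMSO wells and 100% = excess unlabeled arrestin peptide control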); conditions: FITC arrestin peptide, at 10 µM, stronger effect = higher value, AP2 beta2 appendage fragment, R879A mutant
[7] = cytosolic pH regulators acting via V-ATPase – S. cerevisiae, pHLuorin, HTS validation (AID 504600; in the data active = response above about 15%;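 note: plate controls were DMSO for no effect and reference compound for full effect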); conditions: V-ATPase proton transport, at 10 µM, stronger effect = higher value
[8] = test system: anti-desmoglein-3 scFv antibody binding to human DSG3; assay: blockers of pathogenic pemphigus antibody–desmoglein-3 binding – biochemical, validation compound set, bead-based, flow cytometry, pilot screen (AID 588368;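 active = binding below the plate cutoff, the plate median minus 3 SD, with a reading above zero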;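 note: signal is the median channel fluorescence of bead-bound GFP antibody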); conditions: Protein G beads, DSG3-Fc, scFv-GFP binding, at 10 µM, stronger effect = lower value
[9] = Nile Red efflux blockade in pump-expressing yeast – validation compound set, multiplex, phenotypic, pilot screen (AID 588506;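 active = efflux inhibition above 0.42, the validation set average plus 4 SD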;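 note: Nile Red retained in cells so higher fluorescence means more efflux inhibition; 0 = negative control wells and 1 = enniatin B 25 µM full block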); conditions: S. cerevisiae pump-expressing triplex, Nile Red efflux flow cytometry; at 10 µM; stronger effect = higher value; the pumps come from Candida albicans
[10] = target: ATP-binding cassette sub-family B member 6 (Homo sapiens) (UniProt Q9NP58); assay: blockers of ABCB6-driven porphyrin uptake – K562-ABCB6 cells, flow cytometry, validation set, pilot screen (AID 588550;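 active = inhibition above the screen-wide mean plus 3 SD, about 51%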;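 note: 0% = DMSO wells and 100% = benzethonium chloride 70 µM positive control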); conditions: K562-ABCB6 porphyrin accumulation, 1 h, at 10 µM, stronger effect = higher value
[11] = AML differentiation inducers, ER-HoxA9 marrow cells – cell-based, GFP/MAC1 double positive, flow cytometry, validation set, primary screen (AID 588685;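 active = differentiation response of at least 50%, scaled between solvent and reference control, from cells with both markers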;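 note: compound exposure lasts four days before antibody staining and flow analysis; 0% = DMSO wells and 100% = 5 µM fulvestrant positive control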); conditions: stronger effect = higher value, normalized: vehicle 0, fulvestrant 100

Chain of Integrin beta-1 (Homo sapiens) + Integrin alpha-4 (Homo sapiens) (P05556 whole entry, looked up): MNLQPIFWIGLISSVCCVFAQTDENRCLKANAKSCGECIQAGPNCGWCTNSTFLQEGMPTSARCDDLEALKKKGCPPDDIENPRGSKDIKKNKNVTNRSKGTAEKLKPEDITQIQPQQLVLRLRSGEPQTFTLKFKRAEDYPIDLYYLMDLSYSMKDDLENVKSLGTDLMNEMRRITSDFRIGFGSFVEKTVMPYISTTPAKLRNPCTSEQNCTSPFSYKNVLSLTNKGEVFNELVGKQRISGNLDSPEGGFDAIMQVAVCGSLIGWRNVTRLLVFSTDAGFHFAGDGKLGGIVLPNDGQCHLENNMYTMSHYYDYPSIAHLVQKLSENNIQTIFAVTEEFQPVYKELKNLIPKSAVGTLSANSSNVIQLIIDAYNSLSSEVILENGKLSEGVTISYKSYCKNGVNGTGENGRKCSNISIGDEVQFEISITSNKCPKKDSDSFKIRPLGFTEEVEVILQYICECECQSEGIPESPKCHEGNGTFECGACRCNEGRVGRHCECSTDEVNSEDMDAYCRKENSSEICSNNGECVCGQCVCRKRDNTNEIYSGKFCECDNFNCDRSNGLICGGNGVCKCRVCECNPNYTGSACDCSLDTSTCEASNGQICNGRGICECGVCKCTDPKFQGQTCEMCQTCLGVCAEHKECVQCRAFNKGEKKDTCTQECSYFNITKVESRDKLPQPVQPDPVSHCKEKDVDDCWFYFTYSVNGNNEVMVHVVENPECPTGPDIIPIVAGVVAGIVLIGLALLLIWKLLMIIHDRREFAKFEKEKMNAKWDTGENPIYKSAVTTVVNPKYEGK
Chain of Integrin beta-1 (Homo sapiens) + Integrin alpha-4 (Homo sapiens) (P13612 whole entry, looked up): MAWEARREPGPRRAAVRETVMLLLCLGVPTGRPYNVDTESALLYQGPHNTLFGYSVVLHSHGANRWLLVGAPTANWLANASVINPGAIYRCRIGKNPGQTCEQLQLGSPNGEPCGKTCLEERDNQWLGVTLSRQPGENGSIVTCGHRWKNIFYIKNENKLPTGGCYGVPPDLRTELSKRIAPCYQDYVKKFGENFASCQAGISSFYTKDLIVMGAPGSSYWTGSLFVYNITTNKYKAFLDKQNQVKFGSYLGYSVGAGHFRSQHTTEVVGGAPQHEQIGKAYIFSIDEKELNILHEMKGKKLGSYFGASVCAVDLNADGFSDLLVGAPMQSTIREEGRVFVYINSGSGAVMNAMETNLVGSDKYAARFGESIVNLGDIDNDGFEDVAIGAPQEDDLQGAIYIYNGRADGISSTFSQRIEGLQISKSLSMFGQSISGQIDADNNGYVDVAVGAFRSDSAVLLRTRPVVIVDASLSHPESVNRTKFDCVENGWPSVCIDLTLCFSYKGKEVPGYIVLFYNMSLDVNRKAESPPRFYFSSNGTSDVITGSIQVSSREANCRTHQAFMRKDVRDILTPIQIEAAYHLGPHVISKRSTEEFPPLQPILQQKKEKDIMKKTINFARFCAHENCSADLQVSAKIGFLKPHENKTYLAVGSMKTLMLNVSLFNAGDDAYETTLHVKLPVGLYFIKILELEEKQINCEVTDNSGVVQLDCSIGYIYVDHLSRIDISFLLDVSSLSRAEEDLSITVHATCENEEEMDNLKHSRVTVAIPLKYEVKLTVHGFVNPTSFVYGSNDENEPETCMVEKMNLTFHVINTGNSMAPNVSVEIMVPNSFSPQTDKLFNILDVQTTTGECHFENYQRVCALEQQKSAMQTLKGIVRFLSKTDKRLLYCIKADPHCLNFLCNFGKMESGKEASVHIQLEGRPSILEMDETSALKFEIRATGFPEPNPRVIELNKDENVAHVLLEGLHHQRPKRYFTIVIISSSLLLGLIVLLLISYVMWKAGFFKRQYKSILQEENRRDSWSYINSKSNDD
Chain of AP-2 complex subunit beta (Homo sapiens) (P63010 whole entry, looked up, the tested form may be a part, one chain of several): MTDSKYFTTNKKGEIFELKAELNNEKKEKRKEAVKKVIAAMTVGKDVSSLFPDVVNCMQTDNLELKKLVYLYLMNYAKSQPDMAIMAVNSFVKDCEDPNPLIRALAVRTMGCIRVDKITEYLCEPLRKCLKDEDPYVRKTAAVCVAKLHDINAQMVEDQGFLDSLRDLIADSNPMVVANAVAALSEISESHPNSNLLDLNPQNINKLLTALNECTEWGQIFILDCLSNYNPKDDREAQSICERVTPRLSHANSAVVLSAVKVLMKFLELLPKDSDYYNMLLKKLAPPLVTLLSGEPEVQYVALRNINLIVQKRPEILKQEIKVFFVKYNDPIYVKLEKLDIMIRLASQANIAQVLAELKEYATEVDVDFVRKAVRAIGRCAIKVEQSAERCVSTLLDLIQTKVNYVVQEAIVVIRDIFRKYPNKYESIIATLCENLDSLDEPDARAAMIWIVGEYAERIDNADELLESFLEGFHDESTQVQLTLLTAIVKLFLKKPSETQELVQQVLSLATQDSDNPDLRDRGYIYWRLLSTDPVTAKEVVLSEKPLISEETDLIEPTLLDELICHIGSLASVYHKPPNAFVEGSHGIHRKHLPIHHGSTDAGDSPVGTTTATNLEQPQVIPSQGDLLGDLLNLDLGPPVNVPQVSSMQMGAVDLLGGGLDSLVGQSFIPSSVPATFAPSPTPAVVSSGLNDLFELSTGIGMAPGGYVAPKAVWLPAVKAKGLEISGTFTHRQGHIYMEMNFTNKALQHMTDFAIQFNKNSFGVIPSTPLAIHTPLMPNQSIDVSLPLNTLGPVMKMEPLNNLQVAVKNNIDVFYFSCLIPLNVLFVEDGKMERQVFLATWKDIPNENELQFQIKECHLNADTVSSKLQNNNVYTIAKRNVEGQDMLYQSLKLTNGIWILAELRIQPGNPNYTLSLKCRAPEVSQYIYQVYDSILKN
Chain of ATP-binding cassette sub-family B member 6 (Homo sapiens) (Q9NP58 whole entry, looked up): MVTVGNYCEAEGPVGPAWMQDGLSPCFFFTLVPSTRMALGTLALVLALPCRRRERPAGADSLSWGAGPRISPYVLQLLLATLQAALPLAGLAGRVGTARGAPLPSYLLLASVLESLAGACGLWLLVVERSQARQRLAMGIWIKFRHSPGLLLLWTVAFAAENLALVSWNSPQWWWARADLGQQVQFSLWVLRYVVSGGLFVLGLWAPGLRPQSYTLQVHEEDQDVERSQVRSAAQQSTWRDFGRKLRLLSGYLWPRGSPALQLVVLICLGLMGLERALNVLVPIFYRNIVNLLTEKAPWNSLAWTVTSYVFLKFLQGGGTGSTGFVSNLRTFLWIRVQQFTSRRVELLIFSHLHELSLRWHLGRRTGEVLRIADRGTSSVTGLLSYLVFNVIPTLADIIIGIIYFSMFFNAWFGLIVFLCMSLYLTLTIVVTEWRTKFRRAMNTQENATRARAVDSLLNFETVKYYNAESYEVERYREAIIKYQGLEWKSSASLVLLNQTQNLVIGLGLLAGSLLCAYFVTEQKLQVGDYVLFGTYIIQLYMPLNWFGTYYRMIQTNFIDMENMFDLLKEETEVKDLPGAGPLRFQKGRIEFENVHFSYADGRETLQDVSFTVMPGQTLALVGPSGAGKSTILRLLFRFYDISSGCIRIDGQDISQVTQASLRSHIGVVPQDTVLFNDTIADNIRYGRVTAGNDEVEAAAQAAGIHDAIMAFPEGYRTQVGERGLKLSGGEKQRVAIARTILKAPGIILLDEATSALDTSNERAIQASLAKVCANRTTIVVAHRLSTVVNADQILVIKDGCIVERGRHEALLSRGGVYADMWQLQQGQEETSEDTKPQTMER
Chain of Beta-adrenergic receptor kinase 1 (Homo sapiens) (P25098 whole entry, looked up): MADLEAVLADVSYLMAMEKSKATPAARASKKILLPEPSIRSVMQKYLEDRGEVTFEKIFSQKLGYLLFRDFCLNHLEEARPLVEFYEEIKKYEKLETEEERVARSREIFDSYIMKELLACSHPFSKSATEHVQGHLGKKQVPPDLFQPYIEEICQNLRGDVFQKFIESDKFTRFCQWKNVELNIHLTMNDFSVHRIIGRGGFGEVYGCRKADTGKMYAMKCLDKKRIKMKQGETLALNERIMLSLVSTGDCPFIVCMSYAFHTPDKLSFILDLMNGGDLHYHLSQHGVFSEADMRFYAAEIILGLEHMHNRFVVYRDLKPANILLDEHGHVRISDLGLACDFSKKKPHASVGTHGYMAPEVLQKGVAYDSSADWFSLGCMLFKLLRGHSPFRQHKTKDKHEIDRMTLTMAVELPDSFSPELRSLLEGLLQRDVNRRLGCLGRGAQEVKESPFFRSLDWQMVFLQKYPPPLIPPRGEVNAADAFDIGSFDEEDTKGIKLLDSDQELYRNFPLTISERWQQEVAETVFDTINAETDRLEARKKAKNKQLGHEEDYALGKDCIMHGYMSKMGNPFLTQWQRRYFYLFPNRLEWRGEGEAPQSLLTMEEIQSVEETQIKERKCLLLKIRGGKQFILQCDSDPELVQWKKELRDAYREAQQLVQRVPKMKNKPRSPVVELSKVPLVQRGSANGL
Chain of Beta-2 adrenergic receptor (Homo sapiens) (P07550 whole entry, looked up): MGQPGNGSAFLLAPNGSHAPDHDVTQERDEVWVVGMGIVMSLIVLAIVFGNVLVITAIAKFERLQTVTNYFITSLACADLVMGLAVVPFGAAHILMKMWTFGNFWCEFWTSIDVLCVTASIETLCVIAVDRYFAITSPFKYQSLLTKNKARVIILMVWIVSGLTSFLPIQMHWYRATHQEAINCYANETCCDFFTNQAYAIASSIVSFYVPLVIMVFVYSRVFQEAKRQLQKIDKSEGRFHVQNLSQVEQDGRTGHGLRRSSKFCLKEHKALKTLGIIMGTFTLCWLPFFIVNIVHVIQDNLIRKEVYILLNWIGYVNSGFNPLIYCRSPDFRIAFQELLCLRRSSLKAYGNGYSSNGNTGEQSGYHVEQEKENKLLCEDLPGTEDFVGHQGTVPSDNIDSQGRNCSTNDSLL

| Compound | double positive events [1] [%] | vesicle binding response [1] | inhibition [2] | superoxide response (% of plate) [3] | aptamer binding inhibition [4] | response [5] | inhibition [6] | response [7] | binding (% of control) [8] | efflux inhibition (fraction of control) [9] | inhibition [10] | differentiation response [11] |
| --- | --- | --- | --- | --- | --- | --- | --- | --- | --- | --- | --- | --- |
| CCC(=O)Oc1ccc(/C(CC)=C(\CC)c2ccc(OC(=O)CC)cc2)cc1 | 67.2 | 174% (inactive) | 19.1% (inactive) | 94.7% (inactive) | 3% (inactive) | -5.73% (inactive) | -4.91% (inactive) | 2.77% (inactive) | 84.1% (inactive) | -0.02 (inactive) | 11% (inactive) | -4.09% (inactive) |
| COc1ccc(-c2c(NC(=O)c3ccco3)n(C)c3ccccc3c2=O)cc1 | 58.6 | 125% (inactive) | -1.09% (inactive) | 102% (inactive) | 3% (inactive) | 5.47% (inactive) | -5.24% (inactive) | -3.79% (inactive) | 99.6% (inactive) | -0.37 (inactive) | -2% (inactive) | -7.5% (inactive) |
| O=C1N[C@@H](Cc2cnc[nH]2)C(=O)N2CCC[C@@H]12 | 59.8 | 103% (inactive) | 12.3% (inactive) | 125% (inactive) | 2% (inactive) | 6.03% (inactive) | -3.62% (inactive) | 6.06% (inactive) | 100% (inactive) | -0.07 (inactive) | -2% (inactive) | -7.5% (inactive) |
| CCn1c(O)c(/C=C2\C=Nc3ccccc32)sc1=O | 63.1 | 97.1% (inactive) | -0.31% (inactive) | 108% (inactive) | 1% (inactive) | -3.25% (inactive) | -17.2% (inactive) | 0.06% (inactive) | 97.5% (inactive) | -0.44 (inactive) | 4% (inactive) | -5.68% (inactive) |
| COc1cccc(OC)c1C(=O)NCCSC1CCCCC1 | 61.3 | 68.6% (inactive) | 1.59% (inactive) | 85.2% (inactive) | 1% (inactive) | 0.14% (inactive) | -3.95% (inactive) | -0.98% (inactive) | 104% (inactive) | -0.25 (inactive) | -5% (inactive) | -16.3% (inactive) |
| NC(=O)N1c2ccccc2C=Cc2ccccc21 | 56 | 120% (inactive) | 5.61% (inactive) | 112% (inactive) | 3% (inactive) | 13.8% (inactive) | 1.72% (inactive) | -12.4% (inactive) | 98.5% (inactive) | -0.07 (inactive) | 11% (inactive) | -3.11% (inactive) |
| CCS(=O)(=O)Nc1cc(OC)c(OC)cc1Cc1nccc2cc(OC)c(OC)cc12 | 57.8 | 90.7% (inactive) | -9.63% (inactive) | 93.2% (inactive) | -1% (inactive) | -40% (inactive) | -7.26% (inactive) | 4.6% (inactive) | 106% (inactive) | 0.08 (inactive) | 0% (inactive) | -5.97% (inactive) |
| CC(C)COc1ccc(Cc2cnc(N)nc2N)cc1 | 63.9 | 226% (inactive) | 3.67% (inactive) | 97.9% (inactive) | 0% (inactive) | 5.88% (inactive) | 59.5% (active) | -3.28% (inactive) | 95.5% (inactive) | 0.05 (inactive) | 0% (inactive) | 76% (active) |
| C#CCN(C)Cc1ccccc1 | 66.2 | 248% (inactive) | -2.82% (inactive) | 102% (inactive) | 2% (inactive) | -26.9% (inactive) | -10.1% (inactive) | -1.24% (inactive) | 99.9% (inactive) | -0.04 (inactive) | 2% (inactive) | -8.93% (inactive) |
| NC(N)=NC(=O)c1nc(Cl)c(N)nc1N | 62.4 | 206% (inactive) | 7.4% (inactive) | 87% (inactive) | 0% (inactive) | -22.4% (inactive) | -4.43% (inactive) | -1.82% (inactive) | 104% (inactive) | -0.04 (inactive) | -2% (inactive) | -3.02% (inactive) |
| COc1cccc(OC)c1C(=O)Nc1nc2ccc([N+](=O)[O-])cc2s1 | 60.8 | 91.9% (inactive) | -14.5% (inactive) | 101% (inactive) | -2% (inactive) | 4.56% (inactive) | 10.3% (inactive) | 1.22% (inactive) | 101% (inactive) | 0.005 (inactive) | 8% (inactive) | -3.11% (inactive) |
| CC(C)Cc1nc(NCCN2CCOCC2)c(C#N)c2c1COC(C)(C)C2 | 61.1 | 159% (inactive) | 7.4% (inactive) | 93.4% (inactive) | -1% (inactive) | -20.4% (inactive) | -18.1% (inactive) | 3.4% (inactive) | 104% (inactive) | 0.08 (inactive) | -5% (inactive) | -15.8% (inactive) |
| COc1ccc(S(=O)(=O)NC(Cc2cnc[nH]2)C(=O)O)cc1 (configuration not stated) | 49.4 | 8.1% (active) | 9.13% (inactive) | 100% (inactive) | 1% (inactive) | -7.36% (inactive) | -1% (inactive) | 1.95% (inactive) | 99.1% (inactive) | -0.35 (inactive) | -19% (inactive) | -20% (inactive) |
| OCC1(CCOc2ccccc2)CCN(CCCn2cccn2)CC1 | 62.6 | 287% (inactive) | 11.9% (inactive) | 86.7% (inactive) | 0% (inactive) | 22.2% (inactive) | -9.04% (inactive) | 3.24% (inactive) | 101% (inactive) | -0.39 (inactive) | 4% (inactive) | 7.2% (inactive) |
| CN(C)c1cc(NC(=O)CN2CCOCC2)c2ccccc2n1 | 64.4 | 183% (inactive) | -9.06% (inactive) | 96.2% (inactive) | -2% (inactive) | 2.53% (inactive) | -0.56% (inactive) | -1.23% (inactive) | 109% (inactive) | -0.17 (inactive) | 15% (inactive) | -3.28% (inactive) |
| CC(=O)/C=C/c1ccc(C)o1 | 62.2 | 175% (inactive) | 5.03% (inactive) | 95.6% (inactive) | -4% (inactive) | 14.7% (inactive) | 15.9% (inactive) | 0.22% (inactive) | 102% (inactive) | 0.51 (active) | 3% (inactive) | 28% (inactive) |
